# Pf Dd2 growth = inhibitors of Plasmodium falciparum Dd2 growth; 120,000 tested, 4.3% active; P. falciparum Dd2 growth, SYBR Green, 72 h; Potency, µM (titrated, usually from 28.9 µM), for inactives: top-dose activity, negative = inhibition, usual class: inhibitors; active means well fitted inhibition curve with a large enough effect;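 further: plate controls were DMSO vehicle for no effect and reference drug for full effect; nearly all actives have a fitted effect of over 65% in size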
#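 Infected erythrocytes (Dd2, 0.3% parasitemia, 2.5% hematocrit final) are added to compound in RPMI-1640/Albumax II medium, grown 72 h at 37C in low oxygen, then lysed with saponin/Triton-X containing SYBR Green and read by fluorescence.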
# An asterisk follows results filed as active; i = inactive; [ ] = dose if it differs, or a comment. This is one part of a sample in which hits are shown more often than they occur. Potency means the concentration at half of the fitted maximal effect.
SMILES,Pf Dd2 growth
Cc1ccc(/C=C/c2nc3ccccc3n2S(=O)(=O)c2ccc(Br)cc2)cc1,5.6µM*
COc1ccccc1NC(=O)CSc1nc(-c2ccc(C(C)(C)C)cc2)c(C#N)c(=O)[nH]1,10µM*
Cc1noc(-c2cn(C3CCN(C(=O)C(C)Oc4ccccc4)CC3)nn2)n1 (stereo not given),i
CC1CCN(C(=O)c2cnn(-c3ccc(Cl)cc3)c2C2CCN(C(=O)OC(C)(C)C)CC2)CC1,1%
Cc1nc(N)nc(C)c1CC(=O)N1CC2(CCNCC2)CC1C(=O)O (stereo not given),-11%
COCc1cccc(-c2n[nH]c3c2CC(=O)N(Cc2ccccc2)C3)c1,i
CCOc1ccc(C(=O)c2cn(CC(=O)Nc3ccc4c(c3)OCCO4)c3ccc(OC)cc3c2=O)cc1,-22%
CCOc1cc(=O)n2c(c1C(=O)Nc1ccc(C(N)=O)cc1)CCCC2,22%
O=C(Cn1ncc2c3ccccc3n(Cc3cccc(Cl)c3)c2c1=O)N1CCCCCC1,8.9µM*
CN1C(=O)CC(C(=O)O)C12CCN(C(=O)C1(c3ccccc3)CC1)CC2 (stereo not given),5%
O=C(COc1ccccc1)Nc1sc2c(c1C(=O)Nc1ccccc1Cl)CCCCC2,97%
Cc1c(Cl)cccc1NC(=O)c1cc2n(n1)CC(c1ccc(Cl)cc1)OC2 (stereo not given),17%
CCc1ccc(C2=C(C)C(N3CCC(C(=O)NCc4ccccc4)CC3)=NS2(=O)=O)cc1,3%
COc1ccccc1C(=O)NCCSc1c(C)[nH]c2ccccc12,15%
Cc1cc2ncc(C(=O)NCCc3ccccc3)cn2n1,-11%[44.1 µM]
CNC(=O)[C@@H](CC(C)C)N1CCC[C@H]1C(=O)N1CCN(C)CC1,1%[44.1 µM]
COc1ccccc1CN1Cc2cc(NC(=O)c3ccc4c(c3)OCO4)ccc2OC(C)C1=O (stereo not given),4µM*
CN(C)C(=O)c1c(NC(=O)c2ccccc2F)sc2c1CCCC2,6%
CN1c2cc(C(=O)N3CCN(c4ccccc4F)CC3)ccc2C(=O)N2CCCC21 (stereo not given),i
COCCOCc1nc(C2CCN(C(=O)NCCc3ccccc3)CC2)no1,10%
CNC(=O)c1ccc2c(c1)n(Cc1ccc(OC)cc1)c(=O)c1ccnn12,-20%
COc1ccc(-c2onc(C)c2C)cc1S(=O)(=O)N1CCC(C)CC1,15%
O=C(C1CCC(Cn2c(=O)c3sccc3n(Cc3cccc(F)c3)c2=O)CC1)N1CCCCC1 (stereo not given),8.9µM*
CCC(NC(=O)c1ccc2nc(-c3ccc(F)cc3)cn2c1)c1ncc(C)[nH]1 (stereo not given),7.9µM*
COc1ccc(-c2nc3ccccc3o2)cc1NC(=O)COc1cc(C)cc(C)c1,i
SMILES,Pf Dd2 growth
COc1ccc(-c2cc(N3CCC(NC(=O)c4ccc(Cl)cc4)CC3)n[nH]2)cc1,i
COC(=O)N1CCC2(C1)C(=NC1CCCCC1)NC(=O)N2c1cccc(OC)c1 (stereo not given),5%
COc1ccccc1NC(=O)N1CCCC(Cn2cnc3cccnc32)C1 (stereo not given),-21%
CC(C)C(=O)N[C@@H]1C[C@H](COc2ccc(S(C)(=O)=O)cc2)[C@@H](O)[C@H]1O,10%[44.1 µM]
CC(C)n1ccnc1CN1CCC2(CCCO2)CCC1=O (stereo not given),5%
CC(C)N[C@H]1C[C@@H](Cc2cc(CCO)on2)C1(C)C,-9%[44.1 µM]
CC(=O)NC1(C)CCN(Cc2ccc(-c3cccc4ncccc34)cc2)C1 (stereo not given),i
Cc1noc([C@@H]2CC(F)(F)CN2S(=O)(=O)c2ccccc2)n1,18%
COc1ccc(-c2nn(-c3ccccc3)cc2C(=O)Nc2ccccc2OC)cc1,i
Cc1nc(-c2ccccc2)n(Cc2nc(-c3cccc(Cl)c3)oc2C)c(=O)c1CCO,i
C[S+](=O)([O-])c1ccc(-c2nc(C(=O)N3CCOCC3)n3ccncc23)cc1,7.9µM*
O=C(CSCc1ccc(F)cc1)N1CCN(c2ccccc2F)CC1,68%
COc1ccccc1C(=O)N1CCC(N2CCCC2=O)CC1,0%[44.1 µM]
Cc1ccc(S(=O)(=O)c2c(Nc3ccccc3)sc(C(=O)c3ccc4c(c3)OCO4)c2N)cc1,13µM*
CCC(C)NC(=O)c1cnn(-c2ccc(Cl)cc2)c1C1CCN(C(=O)OC(C)(C)C)CC1 (stereo not given),11µM*
COc1cccc2sc(N(Cc3cccnc3)C(=O)c3ccc(S(=O)(=O)N(C)C)cc3)nc12,-21%
Cc1cnc(C2CCOCC2)n1CC1CCN(C(=O)CC2CCCC2)CC1,-15%
Cc1noc(C)c1-c1nccc2c(=O)cc(-c3cccnc3)oc12,-3%[44.1 µM]
CC1CCCN(CCCNC(=O)c2cc3c(Cl)nc4ccccc4c3s2)C1 (stereo not given),4.5µM*
O=C(NCc1ccccc1)NCC1Cn2cccc2C(=O)N1Cc1ccccc1 (stereo not given),i
